# Laboratory results published in PubChem BioAssay AID853 (Columbia University Molecular Screening Center, 2007).
# In all, about 47,000 compounds went through this assay and about 200 (0.43%) were called active. Another 1% or so got no clear call; they are omitted.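 How the source made its calls: active means inhibition of aggregate fluorescence above about 70%, also judged a hit by eye on the cell image (limit read from the data, passing the limit was not always enough); inconclusive means no rule stated for this call; inactive means not judged a hit on image review.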 Many of the other results were omitted from the sample, so actives are more common in it than they were.
# Experiment: removal of polyQ htt aggregates in HeLa – imaging, HeLa Exon1htt(103Q)mCFP, confocal imaging, primary screen (AID 853);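 further: cells exposed to compound for three days before fixation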
# Conditions: aggregate imaging, at 1.5 µM; fraction fluorescence in grains: measured here: aggregate grain fluorescence fraction, stronger effect = lower value; inhibition: stronger effect = higher value, zero = plate's median compound well
Compound,fraction fluorescence in grains,inhibition
Cc1cccc(-c2nc3c(c(SCC(=O)N4CCOCC4)n2)CCCC3)c1,18.5,-1.6% (inactive)
Cc1nnc(SCC(=O)NCCOc2ccc(Cl)cc2)n1-c1ccccc1,36.3,2.1% (inactive)
CC(Sc1nnc(Cc2ccc([N+](=O)[O-])cc2)o1)C(N)=O (centres undefined),30.7,0.3% (inactive)
COc1cc(C2CC(=O)c3cnc(NC(C)=O)nc3C2)cc(OC)c1OC (centres undefined),28.1,-57.9% (inactive)
C#CCSc1nnc(-c2sc3ccccc3c2Cl)o1,52.1,-34.1% (inactive)
Cn1c(SCC(=O)N2CCOCC2)nnc1-c1ccc(NC(=O)c2ccccc2F)cc1,22.6,-25.1% (inactive)
CCC(=O)c1ccc(OCC(O)CN2CCN(c3cccc(C(F)(F)F)c3)CC2)cc1 (centres undefined),27.8,-52.7% (inactive)
COc1ccc(C2C(C(C)=O)=C(O)C(=O)N2Cc2cccnc2)cc1 (centres undefined),15.5,17.5% (inactive)
Cc1cc(Cl)c(S(=O)(=O)N(C)C)cc1OCC(N)=O,20.5,-7.1% (inactive)
CC12c3ccccc3C(c3ccccc31)C1C(=O)N(Cc3cccnc3)C(=O)C12 (centres undefined),12,60.9% (inactive)
O=C(CSc1nnc(-c2cccnc2)n1CCc1ccccc1)NCc1ccccc1,34.5,-83.7% (inactive)
CCCCNC(=O)OC(C)CNC(=O)OC (centres undefined),23.8,25% (inactive)
Cc1ccc(-n2nc3c(c2NC(=O)CCC2CCCCC2)CS(=O)C3)cc1 (centres undefined),38.7,17.6% (inactive)
CCOC(=O)c1cnc(SCC(=O)Nc2ccccc2C(=O)OC)nc1N,20.5,-16.8% (inactive)
CCN1C(=O)/C(=C2/Sc3ccc(OC)cc3N2C)SC1=Nc1ccc(C)cc1,17.9,-1.7% (inactive)
CCN(CC)S(=O)(=O)c1ccc2c3c(cccc13)C(=O)S2,38.9,-8.8% (inactive)
COc1ccc(Oc2coc3cc(OC(=O)c4cncc(Br)c4)ccc3c2=O)cc1,38.8,10.3% (inactive)
CCCCOc1ccc(NC(=O)CSCC(=O)OCC)cc1,53.3,-31.6% (inactive)
O=C(CSc1nnc(-c2cccs2)n1Cc1ccccc1)N1CCc2ccccc2C1,52.6,-33.1% (inactive)
CCC(=O)Nc1nc2ccccc2n1Cc1ccccc1C,32.9,4.8% (inactive)
c1ccc(CSc2nnc(-c3ccco3)n2Cc2ccccc2)cc1,21.2,-3.2% (inactive)

Compound,fraction fluorescence in grains,inhibition
COc1ccc(C2CC(=O)C=C(NCC3CCCO3)C2)cc1 (centres undefined),23.6,30.2% (inactive)
CCOc1nc(NCCN2CCOCC2)nc(Nc2ccc(C)cc2)n1,42.7,-6.3% (inactive)
CCOC(=O)Cc1csc(NC(=O)CSc2nnc(-c3cccnc3)n2Cc2ccco2)n1,20.9,-18.9% (inactive)
CCOc1ccc(NC(=O)Nc2cc(C)on2)cc1,23.9,-47.8% (inactive)
O=S(=O)(NCc1ccccn1)c1ccc(F)cc1,25.8,28.4% (inactive)
CCOc1ccc(NC(=O)CCC(=O)n2nc(C)cc2C)cc1,4,79.1% (active)
CC(=O)NS(=O)(=O)c1ccc(NC(=S)NC(=O)C(C)(C)C)cc1,7.39,66.5% (inactive)
CCCC(=O)N1CCc2[nH]c3ccccc3c2C1,26.6,21.6% (inactive)
CCCCCCNC(=O)CSc1nccn1Cc1ccccc1,18.3,7.5% (inactive)
Cc1cc(C)cc(NC(=O)c2cccc(NC(=O)C3C4CC5OC(=O)C3C5C4)c2)c1 (centres undefined),31,-31.4% (inactive)
Cc1ccc(-n2c(=O)cc(N3CCN(Cc4ccccc4)CC3)[nH]c2=O)cc1,52,-7.6% (inactive)
Cc1cccc(NC(=O)CSc2nc3c(c(=O)[nH]2)CCCC3)c1C,17.3,10.8% (inactive)
CCOC(=O)CN1C(=O)C(=O)c2cc(C)ccc21,50.7,-31.2% (inactive)
Cc1cccc(N2CCN(C(=O)CN(C)S(=O)(=O)c3ccc4c(c3)CCC(=O)N4)CC2)c1C,43.8,-18.5% (inactive)
Cc1cc(OCCN2CCCC2)ccc1C(C)C,38.3,-2.5% (inactive)
CCOC(=O)c1cnc(SC)nc1Sc1ccc(Cl)cc1Cl,27.6,-31% (inactive)
CSc1ccc(-c2c(C#N)c(N)nc3c2c(C)nn3-c2ccccc2)cc1,47.5,-12.6% (inactive)
CCC(c1nnnn1Cc1ccco1)N(CCc1ccccc1)Cc1cc2cccc(C)c2[nH]c1=O (centres undefined),4.66,75.8% (active)
CCOc1ccccc1C(=O)NC1CC2CCCC(C1)N2Cc1ccccc1 (centres undefined),14.9,23.5% (inactive)
NC1=NC(=O)C2(COC(c3ccccc3Cl)OC2)S1 (centres undefined),13.6,19.2% (inactive)
COc1ccc2c3c(c(=O)oc2c1OCC(=O)C(C)(C)C)CCCC3,20.5,-3.3% (inactive)
